Laboratory results as given in PubChem BioAssay AID1159580 (chemical genetic matrix, 2015).
Among all 5,500 compounds or so, about 2,000 (36%) were called active. Another 18% or so got no clear call; they are omitted. Cut-off read from the data, not from the text of the source: active = normalized growth mostly below about 0.91 (no sharp cut-off); inconclusive = no clear call, values can overlap the other calls; inactive = mostly above about 0.92. The list shows a part of the results.

Assay: chemical genetic growth profiling, strain panel (AID 1159580);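 note: tested at 20 µM; growth read once vehicle control cultures reached saturation at 30 °C; 1 = growth at the plate median or of vehicle wells; lower values mean less growth of the strain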
Settings: S. cerevisiae deletion strains, growth OD

Measured: normalized growth

Nc1ccc2c3c(cccc13)C(=O)NC2=O
inactive: locus YAL040C, strain CLN3, active compounds read low 0.997 | locus YCL061C, strain MRC1 (second series), active compounds read low 1 | locus YER002W, strain NOP16, active compounds read low 0.998 | locus YGR078C, strain PAC10, active compounds read low 0.981 | locus YMR307W, strain GAS1, active compounds read low 0.995 | locus YNL128W, strain TEP1, active compounds read low 0.988 | locus YNL175C, strain NOP13, active compounds read low 0.999 | locus YNL197C, strain WHI3, active compounds read low 1.01 | locus YNL224C, strain SQS1, active compounds read low 0.985 | locus YOR083W, strain WHI5 (second series), active compounds read low 0.965 | locus YPL055C, strain LGE1, active compounds read low 1.01
